Screens from PubChem BioAssay.
Rows were chosen to be rich in hits. Some 14% of all compounds tested hit in one or more screens of this group.
Pf growth 48h: P. falciparum growth inhibition at 48 hours (one generation); P. falciparum luciferase growth in erythrocytes, 48 h; Potency, µM (top dose mostly 28.7 µM), without a hit: at the highest dose activity change, negative = inhibition, actives largely listed as inhibitors; 310,000 tested, 5.9% active; AID 504832; further: potency means the concentration at half of the fitted maximal effect
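Cell-based growth assay: transgenic P. falciparum expressing firefly luciferase, cultured in red cells within RPMI 1640 containing 0.5% w/v Albumax, 24 mM bicarbonate and gentamycin. A drop in luciferase activity indicates inhibition.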
Pf growth 96h: inhibits malaria parasite growth, 96 h; 320,000 tested, 6.9% active; Potency, µM (doses to about 28.7 µM), for the others: top-dose activity change, negative = inhibition, actives largely listed as inhibitors; P. falciparum luciferase reporter growth, 96 h; AID 504834; further: potency means the concentration at half of the fitted maximal effect
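Readout is luminescence from an integrated firefly luciferase in P. falciparum. Red cells, 2% hematocrit and 0.05% parasitemia final, were cultured with compound through two parasite generations (96 hours) at 37 C, 5% CO2.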
FBPA Giardia inh: blocks Giardia fructose-bisphosphate aldolase activity | A8B2U2 | purified Giardia FBPA | Potency, µM (top dose mostly 59.6 µM), inactives show at the top dose activity, negative = inhibition, actives largely listed as inhibitors | 290,000 tested, 0.71% active | AID 2451; further: potency means the concentration at half of the fitted maximal effect; nearly all actives have a fitted effect of over 55% in size
Target sequence (A8B2U2 whole entry, looked up): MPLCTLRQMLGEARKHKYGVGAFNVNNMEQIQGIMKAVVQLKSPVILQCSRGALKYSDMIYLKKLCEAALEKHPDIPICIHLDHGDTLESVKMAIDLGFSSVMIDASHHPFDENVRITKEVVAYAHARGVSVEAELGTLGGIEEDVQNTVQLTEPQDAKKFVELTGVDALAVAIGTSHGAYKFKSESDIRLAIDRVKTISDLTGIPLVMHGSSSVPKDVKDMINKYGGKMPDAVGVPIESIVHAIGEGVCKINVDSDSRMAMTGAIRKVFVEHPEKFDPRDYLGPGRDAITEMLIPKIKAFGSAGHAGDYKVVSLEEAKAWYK
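Giardia FBPA (40 nM reagent) was preincubated 10 min at RT with compound (up to 57.5 uM final), then substrate plus GAPDH/TPI/NAD/arsenate coupling system with diaphorase/resazurin was added; resorufin fluorescence (525/598 nm) was read after 20 min.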
Sm TGR inh: inhibitors of Schistosoma mansoni thioredoxin glutathione reductase. Potency, µM (doses to about 114 µM), inactives show at the highest dose activity change, negative = inhibition, usual class: inhibitors. purified TGR, DTNB reduction, TNB absorbance 405 nm. 360,000 tested, 3% active. AID 485364; further: potency means the concentration at half of the fitted maximal effect; nearly all actives have a fitted effect of over 60% in size
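TGR 20 nM + NADPH 100 uM (dispensed conc.), cpd preinc 15 min RT; start with NADPH (500 uM addition) then DTNB (15 mM addition). Kinetic TNB absorbance, 405 nm filter. Four-parameter Hill fit across titration.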
HCMV antiviral: blocks human cytomegalovirus replication; 410,000 tested, 4.5% active; HFF cells, HCMV-luciferase reporter, 72 h; stronger effect = lower value; activity change, negative = inhibition, % at 57.5 µM; in the data active means activity change below about -60%; inconclusive means no clear call, values can overlap the other calls; inactive means above about -39%
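Two-dose cell screen: HFF monolayers treated with compounds and infected with luciferase-expressing HCMV at 1 PFU/cell, 72 h at 37C, then lysed for luciferase measurement.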
Starred values were filed as active, the others as inactive; ? = inconclusive; nt = not tested or not shown; [ ] = remark or other dose. Unless noted, the call rests on the fitted dose curve; in most records, active means well fitted curve in the direction sought with a large enough effect; inconclusive means small, poorly fitted or top-dose-only effect, or another doubt; inactive means no such curve, though single readings can be large; an effect the other way counts as inactive or inconclusive. On the % scale 0 is the no-effect control and ±100 the full control effect.

SMILES	Pf growth 48h	Pf growth 96h	FBPA Giardia inh	Sm TGR inh	HCMV antiviral
Oc1ccccc1Cl	nt	nt	nt	nt	0
CCOc1ccc(CN2CCN(Cc3cc4c(cc3Cl)OCO4)CC2CCO)cc1 (stereo not drawn)	?	?	-5%	?	-16
O=C(O)c1ccc(NC(=O)[C@H](Cc2ccc(O)cc2)NC(=O)c2ccccc2)cc1	-11%	-13%	6%	nt	nt
CC1(C)CC(=O)C2=C(C1)O[C@@]1(CCCCN3C(=O)c4ccccc4C3=O)Cc3ccccc3C2O1	1.7µM*	1.7µM*	6%[12.9 µM]	-28%[22.9 µM]	nt
CCCCOc1ccc(OCCSc2nc3ccccc3n2CC(=O)O)cc1	-14%	?	1%	0%	-1
COc1ccc2cc3c(N)nn(C(=O)c4cccc(F)c4)c3nc2c1	5%	-14%	16%	5%	-81*
O=c1oc(-c2ccccc2)cc(Cl)c1Cl	-9%	-12%	2%	?	-101*
Cn1cc(/C=N\NC(=O)c2cccs2)c2ccccc21	111%	5.9µM*	0%	1%	193
CO[C@@]12[C@@H]3N[C@@H]3CN1C1=C(C(=O)C(N)=C(C)C1=O)[C@@H]2COC(N)=O	nt	nt	nt	nt	-97*
Cc1nnc(NC(=O)c2ccc(S(=O)(=O)N3CCCCC3)cc2)s1	nt	nt	nt	nt	-29
CCN/N=C(\Cc1nc2ccccc2[nH]1)c1ccccc1	10µM*	?	-1%	-7%	24
CC1CCCN(c2ccc(C(=O)NCc3ccco3)cc2[N+](=O)[O-])C1 (stereo not drawn)	4.1µM*	?	0%	-5%	-35
c1ccc(OCCOc2ccccc2-c2nnco2)cc1	34%	5.2µM*	-11%	7%	30
COc1ccc(/C=N/n2cc(-c3ccc(OC)cc3)nc2N)cc1	?	?	-1%	-1%	nt
CCCCCOC(=O)C1[C@H]2C(=O)N(Cc3cccs3)C[C@]23C=C[C@H]1O3 (stereo partly drawn)	nt	?	5%	3%[11.4 µM]	0
COC(=O)c1ccccc1NC(=O)c1cc(C)nc2c1c(C)nn2-c1ccc(C)cc1	nt	nt	nt	4%	3
COc1ccc(NC(=O)CSCC(=O)N2CCCc3ccccc32)cc1	43%	30%	nt	-6%	-10
COc1ccc2cc(-c3[nH]ncc3CN3CCCC3c3nonc3C)ccc2c1 (stereo not drawn)	-22%	4.7µM*	-21%	-29%[57.1 µM]	0
C=CCSC1=N/C(=C\c2ccsc2)C(=O)S1	13%	-9%	-4%	-28%	85
O=C(CSc1nnc(Cc2cccs2)n1-c1ccc(Cl)cc1)NCc1ccc2c(c1)OCO2	0.93µM*	7.4µM*	10%	3%	30
COc1ccc(NC(=O)c2ccccc2C)c(OC)c1	-22%	?	0%	?	-6
COc1ccc(C)cc1NC(=O)NCCC1=CCCCC1	15µM*	55%	-8%	4%	-34
CCc1nc2ccccc2c(NC(=O)CN2CCC(C)CC2)c1C	-7%	7.4µM*	?	2%	-13
CC1=NN(c2cccc(C(=O)O)c2)C(=O)/C1=C\C=C/c1ccccc1	?	-11%	-24%	11µM*	68
O=C1C(=O)N(CCN2CCOCC2)C(c2ccc(Cl)cc2)/C1=C(/O)c1ccc(S(=O)(=O)N2CCOCC2)cc1 (stereo not drawn)	-40%	2.6µM*	-4%	2%	nt
SMILES	Pf growth 48h	Pf growth 96h	FBPA Giardia inh	Sm TGR inh	HCMV antiviral
CCN(CC)C(=O)C1=C(C)N(Cc2ccc(OC)cc2)C(=O)C(CC(=O)NC2CCCCC2)C1 (stereo not drawn)	nt	nt	nt	nt	-5
O=C1/C(=C/c2ccco2)SC(=S)N1CCC(=O)N1CCCCC1CCO (stereo not drawn)	?	?	nt	22µM*	-92*
COc1ccc(CCNC(=O)c2cnc3sc(N4CCOCC4)nn3c2=O)cc1OC	nt	nt	nt	1%	10
CC(C)CNC(=O)c1ccccc1NC(=O)CCSc1ccccc1	14%	?	0%	-3%	-18
Cc1ccc(NC(=O)c2ccc(CSc3ccccn3)cc2)cc1	41%	26%	-9%	-11%	-4
O=C(CCCOc1ccc(Cl)cc1)NCCc1ccccc1	12%	-23%	3%	3%	-17
Cc1cccc(NC(=O)CCNC(=O)c2ccco2)c1C	?	22%	0%	-1%	-39
Cc1nnc(SC(C)C(=O)Nc2ccc(S(=O)(=O)N3CCCCCC3)cc2)s1 (stereo not drawn)	12µM*	nt	1%	-2%	-7
COc1cc2cc3c(N)c(C(=O)NCc4ccco4)sc3nc2cc1OC	?	-18%	-25%	?	nt
COc1cc(Nc2c3ccccc3nc3ccccc23)cc(OC)c1OC	7.4µM*	?	-3%	-2%	-32
COc1ccc(CN2C(=O)N(c3cccc(C)c3)C(=O)C2CC(=O)Nc2ccc(F)cc2)cc1OC (stereo not drawn)	nt	nt	nt	-2%	-1
Cc1ncc(CO)c(/C=N/NC(=O)c2cc3c(s2)CCCC3)c1O	?	?	10%	-1%	-66*
CO/N=C1\CN(c2nc3c(cc2F)c(=O)c(C(=O)O)cn3C2CC2)CC1CN (stereo not drawn)	1.9µM*	1.7µM*	-1%	nt	nt
CC(/C=C1\SC(=S)N(NS(=O)(=O)c2ccc(C)cc2)C1=O)=C\c1ccccc1	4%	-1%	-9%	-19%	9
Cc1ccc2c(c1)N(C(=O)CCC(=O)NCc1cccnc1)CC(C)O2 (stereo not drawn)	-9%	13µM*	-11%	11%	14
O=C(Cc1nc2ccccc2[nH]1)c1ccc(Br)cc1	?	1.7µM*	-1%	-7%	0
Nc1nc(SCc2ccc(Cl)cc2Cl)nc2nc3c(cc12)CCCC3	8.3µM*	13µM*	4%	-7%	?
Cc1c(CCOC(=O)C23CC4CC(CC(C)(C4)C2)C3)sc[n+]1Cc1ccccc1	3.3µM*	12µM*	7%	-15%	17
Cc1ccc(C)c(S(=O)(=O)Nc2ccc(O)c(C(=O)O)c2)c1	6%	-4%	15%	-17%	-30
CC1(C(=O)NS(=O)(=O)c2ccccc2)CCN1C(=O)c1ccc(C2CCCCC2)cc1 (stereo not drawn)	nt	nt	nt	nt	-17
CN(C)c1ccc(C(=O)Nc2ccc(S(=O)(=O)NC3=NCCCCC3)cc2)cc1	?	12µM*	-3%	4%	-27
COc1ccc(C(=O)Nc2ccc(NC(=O)c3cccs3)cc2)cc1OC	nt	nt	nt	3%	6
CCN(C(=O)c1sc2nc3n(c(=O)c2c1C)CCCC3)c1ccccc1F	nt	nt	nt	?	-39
COc1cccc2cc(C(C)N(CCCN3CCOCC3)C(=S)Nc3ccc(C)c(C)c3)oc12 (stereo not drawn)	3%	31%	-3%	6%	-16
